Experimental data published in PubChem BioAssay (NCI).
The panel holds about 83,000 compounds, 20% with a hit somewhere; the sample as a whole holds those more often.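 How to read the values: 0–100, growth inhibition (40 = 60% inhibited); 0, no net growth; -100 to 0, cell death (-40 = 40% of starting cells died; -100 = all dead).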 Values without a mark were called inactive. Activity calls are given as the source filed them. The calls were made as follows: active = growth percent below 10; inactive = the rest.

How the values were obtained:
Experiment in all cases: NCI-60 one-dose screen, 48 h (100 = growth as untreated, 0 = no growth, -100 = all killed)
Conditions in all cases: 10 µM unless noted
NCI-H23 lung = system: NCI-H23 lung
NCI-H226 lung = system: NCI-H226 lung
NCI-H322M lung = system: NCI-H322M lung
HOP-62 NSCLC = system: HOP-62 NSCLC
NCI-H460 lung = system: NCI-H460 lung
HOP-92 NSCLC = system: HOP-92 NSCLC
NCI-H522 lung = system: NCI-H522 lung
A549/ATCC NSCLC = system: A549/ATCC NSCLC
786-0 renal = system: 786-0 renal
COLO 205 colon = system: COLO 205 colon
DU-145 prostate = system: DU-145 prostate
K-562 leukemia = system: K-562 leukemia
MALME-3M melanoma = system: MALME-3M melanoma
MDA-MB-231 breast = system: MDA-MB-231 breast
RXF 393 renal = system: RXF 393 renal
SF-268 CNS = system: SF-268 CNS
SF-295 CNS = system: SF-295 CNS
SF-539 CNS = system: SF-539 CNS
UACC-257 melanoma = system: UACC-257 melanoma
M14 melanoma = system: M14 melanoma

| SMILES | growth (NCI-H23 lung) | growth (NCI-H226 lung) | growth (NCI-H322M lung) | growth (HOP-62 NSCLC) | growth (NCI-H460 lung) | growth (HOP-92 NSCLC) | growth (NCI-H522 lung) | growth (A549/ATCC NSCLC) | growth (786-0 renal) | growth (COLO 205 colon) | growth (DU-145 prostate) | growth (K-562 leukemia) | growth (MALME-3M melanoma) | growth (MDA-MB-231 breast) | growth (RXF 393 renal) | growth (SF-268 CNS) | growth (SF-295 CNS) | growth (SF-539 CNS) | growth (UACC-257 melanoma) | growth (M14 melanoma) |
| --- | --- | --- | --- | --- | --- | --- | --- | --- | --- | --- | --- | --- | --- | --- | --- | --- | --- | --- | --- | --- |
| CC(=O)O[C@H]1CC[C@H]2[C@@H]3CC=C4c5nc(-c6ccccc6)sc5CC[C@]4(C)[C@H]3CC[C@]12C | 71.7% | 95.5% | 91.4% | 72.1% | 39.4% | 102% | 43.8% | 57.9% | 66.3% | 7.45% (active) | 86.1% | 8.09% (active) | 93.9% | 64.2% | 79.2% | 78.9% | -0.49% (active) | 13.8% | 64.6% | 61.5% |
| CC(C)(C)N1CC1C#N (stereo not given) | 99.5% | 103% | 96.3% | 105% | 105% | 105% | 96% | 105% | 98.6% | 98.7% | 105% | 99% | 103% | 96.3% | 107% | 101% | 91.4% | 103% | 105% | 110% |
| C=CC1=C[C@@H]2[C@@H]3O[C@]4(CC[C@H](O4)[C@@H](C)C[C@@H](O)C3=O)C[C@H](O)C3=NCC[C@@]32CC1 | -34.6% (active) | -29.2% (active) | -23.4% (active) | -20.3% (active) | -28.9% (active) | -22.3% (active) | -33.5% (active) | -3.33% (active) | -28.3% (active) | -25.6% (active) | -26.7% (active) | 5.48% (active) | -82.2% (active) | -29.2% (active) | -67.3% (active) | -35.8% (active) | -35.9% (active) | -43.6% (active) | -31.5% (active) | -79% (active) |
| COc1cccc2c1c(C(=O)c1ccco1)cn2Cc1ccc(F)cc1 | 111% | 96.3% | 115% | 125% | 113% | 63.4% | 76.2% | 112% | 110% | 123% | 100% | 253% | 131% | 89.9% | 131% | 114% | 122% | 113% | 104% | 131% |
| CC[CH2][Sn]([Cl])([Cl])[CH2]CC | 76.9% | 86.4% | 131% | 82.4% | 107% | 110% | -87.2% (active) | 99.3% | 73.8% | 44.2% | 106% | 30.6% | 21% | 81.6% | 51.1% | 83.2% | 96.1% | 80.4% | 67% | 83.4% |
| CN(C)CC(C(=O)Cc1ccccc1)c1ccccc1 (stereo not given) | 83.6% | 125% | 102% | 106% | 102% | 86.3% | -81.3% (active) | 97.5% | 9.78% (active) | 5.72% (active) | -10.7% (active) | 47.2% | 37.5% | 106% | 6.5% (active) | 30.6% | 113% | 5.03% (active) | 5.79% (active) | 36% |
| N#CCCNc1ccccc1 | 110% | 106% | 110% | 116% | 111% | 94.9% | 92.8% | 113% | 120% | 118% | 116% | 98.3% | 120% | 111% | 106% | 97.7% | 101% | 98.1% | 118% | 112% |
| O=C1C(N2CC2)=C(N2CC2)C(=O)C(N2CC2)=C1N1CC1 | -70% (active) | -63.6% (active) | 3.77% (active) | -17% (active) | -30.9% (active) | 41.4% | -53.3% (active) | 6.45% (active) | -76.2% (active) | -100% (active) | -15.5% (active) | 29.2% | -67.5% (active) | 93.3% | -73.4% (active) | 19.9% | -17.9% (active) | -67.1% (active) | -44.1% (active) | -82.4% (active) |
